Results filed as inconclusive are left out. Active and inactive are the calls of the source. Unless noted, calls follow the shape of the dose curve; as a rule, active = well fitted curve in the direction sought with a large enough effect; inconclusive = small, poorly fitted or top-dose-only effect, or another doubt; inactive = no such curve, though single readings can be large; an effect the other way counts as inactive or inconclusive.

Assay [1] in a line: P-glycoprotein substrates identified in KB-3-1 adenocarcinoma cell line, qHTS therapeutic library screen (AID 1346986). Also: nearly all actives have a fitted effect of over 60% in size. The method in brief: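 Viability read by CellTiter-Glo after 72 h compound exposure in dose-response of KB-3-1 and KB-8-5-11 (P-gp-high) cells. Hits needed AC50 < 10 uM, >50% maximum response and curve class -1.1 to -2.4. Cherry-picks retested ± tariquidar, including pcDNA/MDR-19 HEK-293 pair.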
(In general: In qHTS, concentration-response curves come from the screen itself.)

For assay [2], the system named is Zika virus NS2B-NS3 protease (unlinked complex). Description: Primary screen GU Rhodamine qHTS for Zika virus inhibitors: Unlinked NS2B-NS3 protease assay (AID 1347159). Also: % is scaled to controls: 0 for no effect and ±100 for the full control effect; nearly all actives have a fitted effect of over 60% in size. In a few lines: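 Buffer 10 mM Tris-HCl pH 8.0, 0.01% Tween 20. Unlinked protease 25 nM; compound preincubation 15 min, RT, protected from light. Substrate Rhod110, 1.5 microM; ~15% conversion in 15 min.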

The subject of assay [3] is Zika virus NS2B-NS3 protease (linked construct). Description: Primary screen NINDS Rhodamine qHTS for Zika virus inhibitors (AID 1347160). Also: % is scaled to controls: 0 for no effect and ±100 for the full control effect; nearly all actives have a fitted effect of over 55% in size. The method in brief: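 Aprotinin served as in-plate control. Conditions: 25 nM linked NS2B-NS3, pH 8.0 Tris buffer, titrated compounds, 15 min preincubation and 15 min reaction with 1.5 microM Rhod110 substrate at room temperature.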

A short description of assay [4]: Primary qHTS for inhibitors of nuclear receptor binding SET domain protein 2 (NSD2) in an RCH-ACV wild type WT cells (2C) (AID 1645877). Also: nearly all actives have a fitted effect of over 70% in size. Also: potency is read from the fitted curve at half-maximal effect.
In assay [5] the target is Glutathione peroxidase 1 (Homo sapiens) (UniProt P07203). Description: Primary qHTS Assay for Inhibitors of Recombinant Selenoprotein Glutathione Peroxidase 1 (GPX1) (AID 1845191). Also: nearly all actives have a fitted effect of over 65% in size. The method in brief: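 NADPH consumption tracked by fluorescence at 340/450 nm between t=0 and t=15 min, room temperature. Final mix: 10 nM GPX1, 100 nM glutathione reductase, 1 mM GSH, 0.5 mM NADPH, 0.5 mM cumene hydroperoxide, 0.01% BSA; 30 min compound–enzyme preincubation.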

Assay [6] in a line: Primary fluorescence-based thiol-reactive (MSTI) qHTS assay for identification of artifact compounds. (AID 1845221). Also: nearly all actives have a fitted effect of over 65% in size. Also: potency is read from the fitted curve at half-maximal effect. In a few lines:
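Curve-fitted percent inhibition (4-parameter Hill) derived from fluorescence, Ex 525/Em 598 nm, scaled with Acetyl-MSTI and MSTI; 1 h incubation at room temperature.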

The nature of assay [7]: Primary redox qHTS assay for identification of artifact compounds. (AID 1845223).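 Also: 0% = DMSO and 100% = reference compound.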 The method in brief: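 Redox-cycling detection via DTT (250 uM final) oxidation coupled to Amplex Red (25 uM)/HRP (250 mU/mL) in HBSS. 15 min preincubation plus 30 min after DTT, room temperature. Ex/Em 525/598 nm; 4-parameter Hill fit against DMSO and 10 uM DA3003.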
For the next assay, the system named is KB-3-1. Description: Cytotoxic Profiling of Annotated Libraries Using Quantitative High-Throughput Screening (AID 1296008). Also: nearly all actives have a fitted effect of over 60% in size. As to max response: % is scaled to controls: 0 for no effect and ±100 for the full control effect. As to conditions: Five cell lines viability, CellTiter-Glo ATP luminescence, 48-72 h; max response: stronger effect = lower value. In a few lines: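 Cytotoxicity was measured as CellTiter-Glo ATP luminescence, read after 10 min at room temperature. Compound treatment of the cells lasted 48 or 72 hr at 37 degrees Celsius in a qHTS format.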
A general note: Cellular ATP, detected with luciferase, serves as a proxy for viable cell number.

A further assay relates to HACAT. Description: qHTS assay to identify novel small-molecules to repurpose for Merkel cell carcinoma treatment (AID 1296009). Also: nearly all actives have a fitted effect of over 60% in size. The note with it: MCC and control cell lines, CellTiter-Glo viability, 72 h; at 44.8 µM (top of the series) unless noted. In a few lines: (§1)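 Cell viability, measured as CellTiter-Glo luminescence, was normalized between DMSO and no-cell wells. The cells had been exposed to 8- or 11-point compound dilutions for 72 hr at 37 degree celsius.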

The next assay has as its system HeLa. Kind of assay: Primary qHTS to identify gynecologic anti-cancer compounds using libraries of approved drugs and bioactive compounds (AID 1345084). Also: nearly all actives have a fitted effect of over 55% in size. Also: potency is read from the fitted curve at half-maximal effect. The note with it: Gynecologic cancer cell panel viability, ATPlite luminescence, 48 h; series mostly up to 57.5 µM. In a few lines: (§2)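 Cytotoxicity screen measuring ATP content by luciferase luminescence. Each compound is applied at five concentrations for 48 h at 37 C with 5% CO2.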

A further assay has as its system SKOV3. The assay is described as above. As to conditions: Gynecologic cancer cell panel viability, ATPlite luminescence, 48 h; series mostly up to 57.5 µM. The method in brief:
as §2

Assay [8] is described as follows: Cytotoxicity counterscreen for inhibitors of SARS-CoV-2 cell entry (AID 1645845; calls by dose curve; also: nearly all actives have a fitted effect of over 50% in size; also: potency is read from the fitted curve at half-maximal effect). In a few lines: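 ATP-content luminescence (ATPLite 1step, 15 min RT) read after 48 h compound exposure of Expi293F cells stably expressing human ACE2; normalized to cells-only wells and media-only wells.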
Assay [9] can be described thus: Primary qHTS to identify inhibitors of SARS-CoV-2 cell entry (AID 1645846; calls by dose curve; also: nearly all actives have a fitted effect of over 45% in size; also: potency is read from the fitted curve at half-maximal effect). The note with it: activity change, negative = inhibition: at 57.1 µM (top of the series) unless noted. The method in brief:
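Inhibition of spike-mediated entry was scored in human ACE2-transfected Expi293F cells. Particles were MLV-pseudotyped with Wuhan-Hu-1 S carrying a 19-aa C-terminal deletion; signal was luciferase after two days, scaled between spike PP and fusion-protein-free PP.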

The nature of assay [10]: qHTS drug screen for cell cycle checkpoint inhibitors in PARPi-resistant BRCA-mutant ovarian cancer cell lines. (AID 1963452; calls by dose curve; also: potency is read from the fitted curve at half-maximal effect). As to conditions: PEO1/OlaR viability, CellTiter-Glo luminescence, 96 h; for Z-AUC: stronger effect = lower value. In a few lines: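 PEO1, PEO4 and PEO1/OlaR ovarian cancer cells, 600 per well, exposed 96 h at 37C to a dilution series. Viability read by CellTiter-Glo luminescence, normalized to DMSO and empty wells; activity summarized as Z-AUC.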

For assay [11], the target named is Cytochrome P450 2C9 (Homo sapiens) (UniProt P11712). Kind of assay: Cytochrome P450 family 2 subfamily C member 9 (CYP2C9) small molecule antagonists: luciferase biochemical (cell-free) qHTS assay (AID 1645842; active = well fitted curve in the direction sought with a large enough effect in the repeat runs; an effect the other way counts as inactive or inconclusive; also: nearly all actives have a fitted effect of over 55% in size; also: potency is read from the fitted curve at half-maximal effect; as to activity change, negative = inhibition: % is scaled to controls: 0 for no effect and ±100 for the full control effect). The method in brief:
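P450-Glo CYP2C9 system: proluciferin substrate with enzyme in mix containing 0.4% BSA, 10 min at room temperature, then NADPH regeneration solution added and incubated 1 h at 37C. Detection reagent stopped reaction; luminescence read after 20 min as RLU.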

For another assay, the system named is CRL-7250. Kind of assay: qHTS assay to identify novel small-molecules to repurpose for Merkel cell carcinoma treatment (AID 1296009). Also: nearly all actives have a fitted effect of over 60% in size. The note with it: MCC and control cell lines, CellTiter-Glo viability, 72 h; series mostly up to 92 µM. In a few lines:
as §1

The subject of a further assay is NIH3T3. The assay is described as above. The note with it: MCC and control cell lines, CellTiter-Glo viability, 72 h; at 44.8 µM (top of the series) unless noted. In a few lines:
as §1

Assay [12] concerns the target Guanidinoacetate N-methyltransferase (Homo sapiens) (UniProt Q14353). Kind of assay: Confirmatory Screen for Target Class Profiling of Small Molecule Inhibitors of Methyltransferases (AID 1745852). Also: % is scaled to controls: 0 for no effect and ±100 for the full control effect. As to conditions: activity change, negative = inhibition: at 57.3 µM (top of the series) unless noted.
The mark [13] stands for this setting: measured here: PEO1 parental Z-AUC.

Glutathione peroxidase 1 (Homo sapiens), sequence (P07203 whole entry, looked up): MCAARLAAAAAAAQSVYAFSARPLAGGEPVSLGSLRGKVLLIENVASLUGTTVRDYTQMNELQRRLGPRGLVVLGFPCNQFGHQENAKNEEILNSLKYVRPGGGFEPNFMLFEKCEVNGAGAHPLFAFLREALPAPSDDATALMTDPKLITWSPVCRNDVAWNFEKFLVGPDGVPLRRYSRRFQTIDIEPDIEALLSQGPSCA
Cytochrome P450 2C9 (Homo sapiens), sequence (P11712 whole entry, looked up): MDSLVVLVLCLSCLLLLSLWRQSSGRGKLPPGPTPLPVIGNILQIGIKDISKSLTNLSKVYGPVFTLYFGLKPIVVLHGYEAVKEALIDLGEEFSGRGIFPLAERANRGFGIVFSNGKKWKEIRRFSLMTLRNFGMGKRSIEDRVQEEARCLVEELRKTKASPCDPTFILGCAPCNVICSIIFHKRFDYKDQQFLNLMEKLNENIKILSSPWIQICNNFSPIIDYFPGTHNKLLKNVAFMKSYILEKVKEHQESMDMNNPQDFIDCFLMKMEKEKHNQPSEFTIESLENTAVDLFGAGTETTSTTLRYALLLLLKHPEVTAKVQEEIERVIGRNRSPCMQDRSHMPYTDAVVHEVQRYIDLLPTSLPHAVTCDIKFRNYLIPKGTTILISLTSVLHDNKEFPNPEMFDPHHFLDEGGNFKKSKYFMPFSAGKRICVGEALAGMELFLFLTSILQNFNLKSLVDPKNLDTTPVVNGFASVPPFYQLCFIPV

In the case of `CN1CCc2cc3c(cc2[C@H]1[C@@H]1OC(=O)c2c1ccc1c2OCO1)OCO3`, the Potency entry in [1], in assay [2], in [3], in assay [4], in [5] and in [6] was “inactive” in each case. In addition, the Potency entry (in [7]; with HeLa; in the assay with SKOV3) was “inactive” each time. Also, the outcome in the assay on KB-3-1 and in the assay with HACAT was inactive.
Consider `COc1ccc(CN(C(=O)[C@@H](N)Cc2c(C)cc(C(N)=O)cc2C)[C@@H](C)c2ncc(-c3ccccc3)[nH]2)cc1C(=O)O`, for which the Potency result (in [2]; in [8]; in [5]; in [6]; in the assay on HeLa; in the assay with SKOV3) was “inactive” each time. The activity change, negative = inhibition in assay [9] is -25.7%. Further, in the assay with KB-3-1, the max response is 2.03% (inactive).
In the case of `O=C1N[C@@H](Cc2ccccc2)CN2CCCC[C@@H]12`, the Potency result in assay [2], in [3], in assay [4], in assay [5], in assay [6] and in assay [7] was “inactive” throughout. Also, the Potency entry in the assay with SKOV3 is “inactive”. Moreover, the max response in the assay on KB-3-1 is 1.17% (inactive). In the assay on HACAT, the compound was called inactive.
Consider `CC(=O)O[C@H]1CC[C@H]2[C@@H]3CC[C@H]4CC(=O)C=C(C)[C@]4(C)[C@H]3CC[C@]12C`, for which the Potency entry (in assay [2]; in assay [8]; in assay [6]; in [7]; in the assay with HeLa; in the assay on SKOV3) was “inactive” each time. In addition, in the assay with KB-3-1, the max response was 7.22% (inactive). Further, the compound was classed as inactive in the assay on HACAT.
`CN[C@@H]1C[C@H]2O[C@@](C)([C@@H]1OC)n1c3ccccc3c3c4c(c5c6ccccc6n2c5c31)C(=O)NC4`: the figures for the Z-AUC in assay [10], in assay [10] (setting [13]) and in assay [10] (measured here: PEO4 Z-AUC) were -2.43 (inactive), -2.26 and -2.16, respectively.
Turning to `CN(C)c1cc2c(cc1Sc1nc3c(N)nccc3n1CCNCC(C)(C)C)OCO2`, the values for the Potency in assay [11] and in assay [10] were 3790 nM (active) and 1550 nM (active), respectively. In addition, the results for the Z-AUC in assay [10] (setting [13]) and in assay [10] (measured here: PEO4 Z-AUC) were -1.43 and -1, respectively.
`N#Cc1cn([C@@H]2O[C@H](CO)[C@H](O)[C@@H]2O)c2ncnc(N)c12`: in assay [11], the Potency entry was “inactive”.
As for `CC(=O)O[C@H]1CC[C@@]2(CI)C(=CC[C@@H]3[C@@H]2CC[C@]2(C)C(=O)CC[C@@H]32)C1`, in the assay with CRL-7250, the Potency entry is “inactive”. Moreover, the compound was called inactive with HACAT.
With `N#CC(O[C@@H]1O[C@H](CO)[C@@H](O)[C@H](O)[C@H]1O)c1ccccc1` (stereo partly drawn), the Potency result in the assay on CRL-7250 is “inactive”.
Regarding `CCC1NC(=O)C2C(Cl)C(Cl)CN2C(=O)C(CC)NC(=O)CC(c2ccccc2)NC(=O)C(CO)NC1=O` (stereo not drawn), the Potency in assay [6] was 2320 nM (active). For the same compound, the Potency entry (in assay [7]; in the assay on HeLa) was “inactive” each time. For the same compound, the outcome with HACAT and in the assay with NIH3T3 was “inactive [at 17.4 µM]” each time.
For `C=C(CO)C(=O)O[C@H]1CC(=C)[C@@H]2C[C@H](O)C(=C)[C@@H]2[C@H]2OC(=O)C(=C)[C@@H]21`, the Potency entry (in assay [1]; in [3]; in assay [5]; in [6]; in [7]; in the assay with HeLa) was “inactive” each time. Further, the Potency result in the assay on SKOV3 was “inactive”. Moreover, the Potency in [4] was 2010 nM (active). The activity change, negative = inhibition in assay [12] is -4.37%.
For the compound `COC(=O)CC1CC2(C(=O)c3c(O)cccc3C2(O)C(=O)OC)C(C)O1` (stereo not drawn), the Potency entry (in assay [2]; in assay [3]; with HeLa; in the assay on SKOV3) was “inactive” each time. Moreover, the compound was called inactive in the assay with HACAT.
Regarding `C[C@@H]1CN(Cc2ccc(F)cc2)CCN1C(=O)COc1ccc(Cl)cc1NC(N)=O`, the Potency result (in assay [2]; in assay [3]; in [5]; in assay [6]; in [7]; in the assay on HeLa) was “inactive” each time. Moreover, the figures for the Potency (in assay [8]; in [9]; in the assay with SKOV3) were 2510 nM (active), 2510 nM (active) and 3160 nM (active), respectively. Further, the Z-AUC was -0.0879 (inactive) in assay [10], -1.28 in assay [10] (setting [13]) and 0.406 in [10] (measured here: PEO4 Z-AUC).
